The record followed here is PubChem BioAssay (NCATS).

The nature of assay [1]: qHTS drug screen for cell cycle checkpoint inhibitors in PARPi-resistant BRCA-mutant ovarian cancer cell lines. (AID 1963452; calls by dose curve). The conditions noted are these: PEO1/OlaR viability, CellTiter-Glo luminescence, 96 h, stronger effect = lower value. In short, it runs like this: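 PEO1, PEO4 and PEO1/OlaR ovarian cancer cells, 600 per well, exposed 96 h at 37C to a dilution series. Viability read by CellTiter-Glo luminescence, normalized to DMSO and empty wells; activity summarized as Z-AUC.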
(Quantitative high-throughput screening tests each substance at several concentrations.)

Assay [2] can be described thus: qHTS profiling for inhibitors of Plasmodium falciparum proliferation (AID 504749).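 Further: 0% = DMSO vehicle and full inhibition = artemisinin control; nearly all actives have a fitted effect of over 60% in size.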 Particulars: P. falciparum in erythrocytes, SYBR Green DNA, 72 h, at 12.8 µM (top of the series). The method in brief: (§1)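 Each compound contacts P. falciparum-infected red blood cells for 72 h at 37 C; lysis buffer (Tris, EDTA, saponin, Triton X, SYBR Green I) is added and fluorescence measured next morning; values normalized to controls.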

The next assay has as its system 3D7. Described as above. The conditions noted are these: P. falciparum in erythrocytes, SYBR Green DNA, 72 h; series mostly up to 28.7 µM. In short, it runs like this: as §1
Another assay concerns 7G8. The description is as above. The conditions noted are these: P. falciparum in erythrocytes, SYBR Green DNA, 72 h; series mostly up to 28.7 µM. In short, it runs like this:
as §1

Another assay has as its system AA1029. The description is as above. The conditions noted are these: P. falciparum in erythrocytes, SYBR Green DNA, 72 h; series mostly up to 28.7 µM. In short, it runs like this:
as §1

The subject of the next assay is AS120. Described as above. The conditions noted are these: P. falciparum in erythrocytes, SYBR Green DNA, 72 h; series mostly up to 28.7 µM. In short, it runs like this: as §1
In a further assay the test system is ATS189. The description is as above. Particulars: P. falciparum in erythrocytes, SYBR Green DNA, 72 h; series mostly up to 28.7 µM. The method in brief: as §1
A further assay deals with ATS95. The assay is described as above. Particulars: P. falciparum in erythrocytes, SYBR Green DNA, 72 h; series mostly up to 28.7 µM. The method in brief:
as §1

In the next assay the test system is C2A. The assay is described as above. The conditions noted are these: P. falciparum in erythrocytes, SYBR Green DNA, 72 h; series mostly up to 28.7 µM. The method in brief:
as §1

A further assay concerns CP185. The assay is described as above. Particulars: P. falciparum in erythrocytes, SYBR Green DNA, 72 h; series mostly up to 28.7 µM. In short, it runs like this: as §1
A further assay has as its system CP191. The assay is described as above. The conditions noted are these: P. falciparum in erythrocytes, SYBR Green DNA, 72 h; series mostly up to 28.7 µM. In short, it runs like this:
as §1

In another assay the test system is CP192. The description is as above. The conditions noted are these: P. falciparum in erythrocytes, SYBR Green DNA, 72 h; series mostly up to 28.7 µM. The method in brief: as §1
Another assay deals with CP194. The assay is described as above. Particulars: P. falciparum in erythrocytes, SYBR Green DNA, 72 h; series mostly up to 28.7 µM. In short, it runs like this:
as §1

The next assay concerns CP201. The assay is described as above. The conditions noted are these: P. falciparum in erythrocytes, SYBR Green DNA, 72 h; series mostly up to 28.7 µM. In short, it runs like this: as §1
Another assay relates to CP203. Described as above. The conditions noted are these: P. falciparum in erythrocytes, SYBR Green DNA, 72 h; series mostly up to 28.7 µM. The method in brief: as §1
In the next assay the test system is CP211. The assay is described as above. Particulars: P. falciparum in erythrocytes, SYBR Green DNA, 72 h; series mostly up to 28.7 µM. The method in brief: as §1
The next assay deals with CP215. The assay is described as above. The conditions noted are these: P. falciparum in erythrocytes, SYBR Green DNA, 72 h; series mostly up to 28.7 µM. The method in brief:
as §1

In another assay the test system is CP217. Described as above. The conditions noted are these: P. falciparum in erythrocytes, SYBR Green DNA, 72 h; series mostly up to 28.7 µM. In short, it runs like this:
as §1

The subject of a further assay is CP237. Described as above. Particulars: P. falciparum in erythrocytes, SYBR Green DNA, 72 h; series mostly up to 28.7 µM. The method in brief: as §1
Assay [3] is described as follows: qHTS for identification of novel therapeutic agents for treatment of microphthalmiaassociated transcription factor (MiT) renal cell carcinoma (RCC) (AID 1963991). The conditions noted are these: CellTiter-Glo, 48 h, stronger effect = lower value. In short, it runs like this: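 Viability of three TFE3-fusion renal carcinoma lines measured by CellTiter-Glo after 48 h treatment with each of 1912 compounds at 11 concentrations. Responses scaled between DMSO (100%) and empty wells (0%) before curve fitting.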

Setting [4] is: TFE3-RCC UOK109 viability, measured here: UOK109 Z-AUC.
The mark [5] stands for this setting: TFE3-RCC viability, measured here: UOK124 Z-AUC.
[6] abbreviates: TFE3-RCC viability, measured here: UOK145 Z-AUC.

Molecules are shown by their SMILES. Results filed as inconclusive are left out. The source made the active and inactive calls. Unless noted, the call rests on the fitted dose curve; in most records, active means well fitted inhibition curve with a large enough effect; inconclusive means small, poorly fitted or top-dose-only effect; inactive means flat fitted curve, though single readings scatter.

In the case of `Nc1nc2c(c(=O)[nH]1)N(C=O)[C@H](CNc1ccc(C(=O)N[C@@H](CCC(=O)O)C(=O)O)cc1)CN2`, the Z-AUC was 1.12 (inactive) in [1], 1.3 in [1] (measured here: PEO1 parental Z-AUC) and 1.01 in assay [1] (measured here: PEO4 Z-AUC). Besides, the activity, negative = inhibition was 9.3% (inactive) in [2] (parasite line A) and 7.79% (inactive) in assay [2] (parasite line B). The Potency entry in the assay with 3D7, with 7G8, in the assay with AA1029, with AS120, in the assay on ATS189 and in the assay on ATS95 was “inactive” throughout. Besides, the Potency entry in the assay on C2A, with CP185, with CP191, in the assay on CP192, with CP194 and in the assay with CP201 was “inactive” in each case. The Potency entry with CP203, in the assay with CP211, with CP215, in the assay on CP217 and in the assay on CP237 was “inactive” each time.

Consider `O=C(O)C=Cc1ccc(Cn2ccnc2)cc1`, for which the results for the z-score in assay [3] (setting [4]), in assay [3] (setting [5]) and in [3] (setting [6]) were 0.607, 0.722 and 0.686, respectively.

For `C[C@H](O)[C@@H]1C(=O)N2C(C(=O)O)=C(S[C@@H]3CN[C@H](CNS(N)(=O)=O)C3)[C@@H](C)[C@@H]12`, the z-score was -0.714 in assay [3] (setting [4]), 0.967 in assay [3] (setting [5]) and -1.41 in assay [3] (setting [6]).

Regarding `O=C(NNC(=O)c1ccc(CNS(=O)(=O)c2ccc(F)c(Cl)c2)cc1)c1ccccc1`, the z-score was found to be 0.375 in assay [3] (setting [4]), 0.329 in [3] (setting [5]) and 0.518 in assay [3] (setting [6]).

`CC(=O)OCC(=O)[C@@]12N=C(C)O[C@H]1C[C@H]1[C@@H]3CCC4=CC(=O)C=C[C@]4(C)[C@@H]3[C@@H](O)C[C@@]12C`: the z-score in assay [3] (setting [4]) came out at 0.415; in [3] (setting [5]), 0.48; in assay [3] (setting [6]), 2.44.

Take `Cc1cc(-c2nnc3n2CCCCC3)c(C)n1-c1ccccc1`: the z-score in [3] (setting [4]) came to 0.931; in assay [3] (setting [5]), 0.469; in [3] (setting [6]), 0.656.

In the case of `OC[C@@H](O)[C@@H](O)[C@H](O)[C@@H](O)CO`, the values for the z-score in [3] (setting [4]), in assay [3] (setting [5]) and in assay [3] (setting [6]) were 0.602, 0.356 and 0.716, respectively.

As for `COc1cc(C)c(C=CC(C)=CC=CC(C)=CC(=O)O)c(C)c1C`, the z-score in assay [3] (setting [4]) stood at 0.993; in assay [3] (setting [5]), 0.342; in assay [3] (setting [6]), 1.02.

Regarding `C[C@]12CCC(=O)C=C1[C@@H]1CC1[C@H]1[C@H]3[C@@H]4C[C@H]4[C@@]4(CCC(=O)O4)[C@@]3(C)CC[C@H]12` (stereo not given in full), the figures for the z-score in [3] (setting [4]), in [3] (setting [5]) and in assay [3] (setting [6]) were 0.661, 0.572 and -2.84, respectively.

For `CON=C(C(=O)N[C@@H]1C(=O)N2C(C(=O)O)=C(Cn3ccc(=N)n3CCO)CS[C@H]12)c1csc(N)n1`, the z-score in assay [3] (setting [4]) is 1.44; in [3] (setting [5]), 0.0348; in [3] (setting [6]), 0.881.

As to `O=C(O)[C@H](CC(=O)N1C[C@@H]2CCCC[C@H]2C1)Cc1ccccc1`, the z-score turned out to be 0.946 in assay [3] (setting [4]), 0.446 in assay [3] (setting [5]) and 0.344 in assay [3] (setting [6]).

As for `CC[C@H]1OC(=O)[C@H](C)[C@@H](O[C@H]2C[C@@](C)(OC)[C@@H](O)[C@H](C)O2)[C@H](C)[C@@H](O[C@@H]2O[C@@H](C)C[C@H](N(C)C)[C@@H]2O)[C@](C)(O)C[C@@H](C)C(=O)[C@H](C)[C@@H](O)[C@]1(C)O`, the z-score turned out to be 0.677 in assay [3] (setting [4]), 0.444 in assay [3] (setting [5]) and 0.443 in [3] (setting [6]).
